Screening results deposited in PubChem BioAssay by National Center for Advancing Translational Sciences (NCATS).
Compounds with a hit are over-represented: about 4.6% of the library has one in this group of screens.
NTMT1 inh = blocks human N-terminal methyltransferase 1 activity | AID 1645870 | 59,000 compounds, 2.5% hits | Potency, µM (top dose mostly 114 µM), actives largely listed as inhibitors | NTMT1 MTase-Glo SAH luminescence, purified enzyme | Q9BV86; note: nearly all actives have a fitted effect of over 65% in size
Target sequence (Q9BV86 whole entry, looked up): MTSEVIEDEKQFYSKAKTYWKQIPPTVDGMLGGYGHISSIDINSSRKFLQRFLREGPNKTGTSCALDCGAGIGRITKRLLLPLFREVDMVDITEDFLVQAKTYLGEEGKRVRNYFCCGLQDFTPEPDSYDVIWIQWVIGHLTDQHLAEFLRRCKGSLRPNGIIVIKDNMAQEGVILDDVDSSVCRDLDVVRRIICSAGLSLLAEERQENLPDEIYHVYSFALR
DRV1 agonist = GPR32 (DRV1) agonism, beta-arrestin recruitment. O75388. CHO-K1 GPR32 beta-arrestin PathHunter luminescence, 90 min; zero percent set by DMSO-only wells. activation, % at 76.9 µM. 48,000 compounds, 2.5% hits. AID 1346428;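 active = activation of at least 60% and not above a set upper limit, about 1 call in 100 departs from these limits; inconclusive = activation of 40% to 60%, or above that upper limit; inactive = activation under 40%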
Target sequence (O75388 whole entry, looked up): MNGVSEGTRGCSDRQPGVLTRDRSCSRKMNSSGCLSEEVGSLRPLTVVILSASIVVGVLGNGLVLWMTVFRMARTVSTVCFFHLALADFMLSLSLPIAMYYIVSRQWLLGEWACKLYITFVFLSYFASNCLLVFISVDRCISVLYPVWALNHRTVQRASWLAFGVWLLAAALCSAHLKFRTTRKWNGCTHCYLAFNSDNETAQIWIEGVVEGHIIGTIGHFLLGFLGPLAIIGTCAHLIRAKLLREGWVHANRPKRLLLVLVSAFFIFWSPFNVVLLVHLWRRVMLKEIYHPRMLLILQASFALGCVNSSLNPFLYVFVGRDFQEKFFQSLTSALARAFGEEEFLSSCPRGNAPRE
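Step 1: seed CHO-K1 GPR32 beta-arrestin cells, 2,500/well, overnight at 37 °C. Step 2: add compounds, 90 min at 37 °C. Step 3: detection reagent, 1 h ambient, then luminescence.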
HTT promoter inh = inhibits huntingtin promoter activity | AID 1508623 | Potency, µM (series often up to 57.5 µM), actives largely listed as inhibitors | 48,000 compounds, 0.93% hits | HEK293 HTT promoter firefly luciferase reporter, 24 h; note: nearly all actives have a fitted effect of over 50% in size
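HEK293 Fluc reporter, 2,500 cells/well, 24 h pre-culture; cpds up to 57.5 uM final, 24 h 37 degrees C; Dual-Glo, 10 min RT; normalized vehicle = 0%, zero RLU = -100%.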
HTT-AS act = HTT-AS promoter activation | HEK293 HTT-AS promoter firefly luciferase reporter, 24 h; response scale: percent change from vehicle, -100% = no light | AID 1508624 | Potency, µM (titrated, usually from 57.5 µM), actives largely listed as activators | 48,000 compounds, 0.24% hits; note: nearly all actives have a fitted effect of over 55% in size
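HEK293 cells carrying firefly luciferase reporters were seeded at 2,500 per well in Opti-MEM and cultured for 24 h. They were then treated with compounds at up to 57.5 uM final for 24 h at 37 degrees C before Dual-Glo luminescence readout.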
Hits are given with their value; i = inactive; ? = inconclusive; nt = no result shown; ! = not active in a repeat; [ ] = another dose, or the depositor's remark. Unless noted, calls come from the whole dose curve; as a rule, active = well fitted curve in the direction sought with a large enough effect; inconclusive = small, poorly fitted or top-dose-only effect, or another doubt; inactive = no such curve, though single readings can be large; an effect the other way counts as inactive or inconclusive.

SMILES | NTMT1 inh | DRV1 agonist | HTT promoter inh | HTT-AS act
COc1cc(C2c3c(-c4c(C)cc(C)cc4O)n[nH]c3C(=O)N2Cc2ccco2)cc(OC)c1OC (stereo not given) | i | 65 | i | i
CCC(C)NC(=O)Cn1c(=O)cc(-c2ccccc2)c2c(C)nn(C)c21 (stereo not given) | i | i | i | i
NC(=O)c1c(OCc2c(F)cc(Br)cc2F)nsc1NC(=O)NCCCCN1CCCC1 | 30µM! | nt | i | i
Cc1oc2ncnc(N3CCOCC3)c2c1C(=O)Nc1ccc(Br)cc1F | 89µM | i | i | i
C[C@@H]1O[C@@H](O[C@H]2[C@H](O[C@H]3CC[C@@]4(C)C(CC[C@]5(C)C4C=C[C@]46OC[C@@]7(CCC(C)(C)C[C@H]74)[C@@H](O)C[C@]65C)[C@]3(C)CO)O[C@H](CO)[C@@H](O)[C@@H]2O[C@@H]2O[C@H](CO)[C@@H](O[C@@H]3O[C@@H](C)[C@H](O)[C@@H](O)[C@H]3O)[C@H](O)[C@H]2O)[C@H](O)[C@H](O)[C@H]1O (stereo not given in full) | i[12.6 µM] | nt | nt | nt
CC(C)c1ccc(NC(=O)CCNS(=O)(=O)c2ccc3c(c2)CCCC(=O)N3)cc1 | i | i | i | i
CC1CCN(C(c2ccc(F)cc2)c2ccc(C(C)C(=O)O)cc2-c2ccc(C(F)(F)F)cc2)CC1 (stereo not given) | i | nt | nt | nt
CC(C)[C@@H]1C(=O)N(S(C)(=O)=O)[C@@H]2CCN(C(=O)/C=C/CN3CCCCC3)[C@H]21 | i | nt | nt | nt
OC[C@H]1O[C@@H](OCCc2ccccc2)[C@H](O[C@@H]2OC[C@](O)(CO)[C@H]2O)[C@@H](O)[C@@H]1O | i | nt | nt | nt
CCOc1ccc(C(=O)N2CCN(Cc3cc(=O)n4nc(-c5cccc(OC)c5)sc4n3)CC2)cc1 | i | 74 | i | i
C=CC(C)(C)c1[nH]c2ccccc2c1C1=C(O)C(=O)C(c2c[nH]c3c(CC=C(C)C)cccc23)=C(O)C1=O | 40µM | nt | nt | nt
CCOC(=O)c1cnc2cc(Cl)c(OC)cc2c1Nc1ccc(Br)cc1C | i | i | i | i
CS(=O)(=O)N1CCc2cc(C(=O)NCc3ccccc3)ccc21 | i | i | i | i
Cc1ccc(OCCn2c(CCNC(=O)c3ccncc3)nc3ccccc32)cc1 | i | nt | nt | nt
CCOC(=O)NNc1ccc(N(CC)CC(C)O)nn1 (stereo not given) | 28µM | i | i | i
Cc1ccc(C(=O)Nc2nnc(SCc3cc(=O)c4c(C)ccc(C)c4[nH]3)s2)cc1 | i | 71 | ? | i
Cc1cc(-c2ccccc2)n2ncc(C(=O)Nc3ccccc3Sc3ccccc3)c2n1 | i | nt | nt | nt
CCS(=O)(=O)N1CCc2cc(C(=O)Nc3ccc(Br)cc3F)ccc21 | 89µM | 74 | ? | i
CCCCc1ccc(NS(=O)(=O)c2cc3c4c(c2)CC(=O)N4CCC3)cc1 | i | 105 | ? | i
Cc1ccc(C(=O)Nc2ccc3c(c2)N(C)C(=O)c2ccccc2S3)cc1F | i | i | 13µM | i
CC(=O)Nc1cc(C(=O)Nc2ccc3c(c2)N(C)C(=O)c2ccccc2S3)ccc1C | i | i | i | i
CC(C)(C)OC(=O)N1CCN(c2ccc(NCc3nnc(-c4ccc(C#N)cc4)o3)cc2)CC1 | i | nt | nt | nt
CSc1ccc(CNC(=O)C2CCCN(S(=O)(=O)N(C)c3ccc(F)cc3)C2)cc1 (stereo not given) | i | i | 22µM | i
C=CC(=O)Nc1cccc(Nc2nc(Nc3ccc(Oc4ccnc(C(=O)NC)c4)cc3)ncc2F)c1 | i | nt | nt | nt
CC1=C(C)C(=O)OC(C(C)C2C(O)CC3C4C5OC5C5(O)CC(OC6OC(CO)C(O)C(O)C6O)CC(O)C5(C)C4CCC32C)C1 (stereo not given) | i[12.6 µM] | nt | nt | nt
SMILES | NTMT1 inh | DRV1 agonist | HTT promoter inh | HTT-AS act
CCC(=O)N1c2ccc(S(=O)(=O)NCc3cccc(OC)c3)cc2CC1C (stereo not given) | i | i | ? | i
Cc1ccc(C(=O)Nc2cc(-c3nc4cc(Cl)ccc4o3)ccc2C)c(C)c1 | i | i | i | i
COc1ccc(NC(=O)CSc2ccc(-c3cccs3)nn2)cc1 | i | 112 | i | i
Cc1ccc(C(CC(=O)NCC2(c3ccccc3)CCCC2)c2ccccc2)c(O)c1 (stereo not given) | nt | 63 | nt | nt
COc1cc(C(N)=O)ccc1NC(=O)[C@@H]1N[C@@H](CC(C)(C)C)[C@@]2(C(=O)Nc3cc(Cl)ccc32)[C@H]1c1cccc(Cl)c1F | i | nt | nt | nt
O=C(NC1CC1)c1ccc(Cn2c(SCc3ccc(F)cc3)nc3cccnc32)cc1 | i | 63 | i | i
COc1ccc(OC)c(NC(=O)c2cc3cc4ccc(C)cc4nc3s2)c1 | i | i | i | i
Nc1ncnc2c1c(-c1cccc(OCc3ccccc3)c1)cn2C1CC(CN2CCC2)C1 (stereo not given) | 10µM! | nt | i | i
Cc1cc(N2CCN(C)CC2)nc2ccc(NC(=O)Nc3ccc(Cl)cc3)cc12 | i | 118 | i | i
Cc1cc(C(C#N)c2ccc(Cl)cc2)c(Cl)cc1NC(=O)c1cc(I)cc(I)c1O (stereo not given) | 18µM! | i | ? | i
COc1cccc(C(=O)NCCc2sc(-c3cccc(C)c3)nc2C)c1 | i | i | i | i
CCOc1cccc(NC(=O)C2CC(=O)N(C)C(=Nc3ccc(F)cc3)S2)c1 (stereo not given) | i | 78 | ? | i
CC(=O)Nc1ccc(NC(=O)CN(C)S(=O)(=O)c2ccc3c(c2)CCCC(=O)N3)cc1 | i | i | i | i
O=c1c(-n2ccnn2)c[nH]n1-c1cc(N2CCOCC2)ncn1 | 3µM! | nt | nt | nt
Cc1ccc(CNC(=O)CN2CCN(Cc3ccc(F)cc3)C2=O)cc1 | ? | i | i | i
Cc1ncc(NC(=O)c2cccc(C(F)(F)F)c2)cc1-c1cnc(OC2CCOCC2)c(N2CCOCC2)c1 | i | nt | nt | nt
Cc1[nH]cnc1C1CCN(c2nc3cccc4c3n2CCC4=O)CC1 | i | nt | nt | nt
Cc1ccc(C(=O)c2oc3ccccc3c2NC(=O)c2nc(S(C)(=O)=O)ncc2Cl)cc1F | i | 75 | i | i
O=S(=O)(c1ccc(Cl)cc1)N1CCN(c2ccnc3cc(Cl)ccc23)CC1 | i | nt | nt | nt
Cc1cccc(-n2cnc3cc(C(=O)NC(C)(C)C)ccc32)c1 | i | nt | nt | nt
CC(=O)Nc1sc2c(c1-c1ccc3c(c1)CCO3)CCNC2 | i | nt | nt | nt
Cn1nc(-c2ccc(C(=O)Nc3ccc(OC(F)(F)F)cc3)cc2)c2ccccc2c1=O | i | i | 10µM | i
O=C1C2=C(Nc3ccccc3SC2c2ccc(Cl)c(Cl)c2)c2ccccc21 (stereo not given) | i | i | ? | i
O=c1oc2c(O)c(O)cc3c(=O)oc4c(O)c(O)cc1c4c23 | 3.5µM! | ? | i | i
CC(C)C1C(=O)Nc2ccc(S(=O)(=O)NCCc3ccc(Cl)cc3)cc21 (stereo not given) | i | 87 | ? | i
SMILES | NTMT1 inh | DRV1 agonist | HTT promoter inh | HTT-AS act
CCc1nn(CC(=O)NC(C)CC)c(=O)c2cc3occc3n12 (stereo not given) | i | i | i | i
CNc1nccc(-c2cccc3ccccc23)n1 | i | nt | nt | nt
CC(Cc1cccc(C(F)(F)F)c1)NCCOC(=O)c1ccccc1 (stereo not given) | i | 63 | i | i
COc1cc(NC(=O)c2cc(-c3cccc(OC)c3)n[nH]2)cc(OC)c1 | i | 81 | i | ?
O=S(=O)(c1ccc(O)c2ncccc12)N1CCCCC1 | i | nt | nt | nt
Cc1cccc(CN2CCN(CC(=O)NCCc3ccc(Cl)cc3)C2=O)c1 | i | 75 | i | i
Cc1ccc(OCCn2c(CCN[S+](=O)([O-])C3CCCCC3)nc3ccccc32)cc1 | i | nt | nt | nt
Cc1ccc(OCC(=O)Nc2ccc(S(=O)(=O)Nc3cc(C)on3)cc2)c(Br)c1 | i | ? | i[11.5 µM] | i
c1cc(NC2CCNCC2)nc(-c2cnc3ccccn23)c1 | 45µM | nt | nt | nt
CN1CCN(C2=Nc3ccccc3Oc3ccc(Cl)cc32)CC1 | i | i | i | i
